Assay results published in PubChem BioAssay AID1259374 (The Scripps Research Institute Molecular Screening Center, 2018).
The whole screen tested about 650,000 compounds, of which about 5,900 (0.91%) were called active. No stated cut-off is given here; in the data, active means inhibition above about 50%; inactive means the rest. The entries come from a sample that favours actives as a whole.

Molecular target: Microphthalmia-associated transcription factor (Homo sapiens) (UniProt O75030)
Test: MITF inhibitors, primary screen, biochemical, AlphaScreen, human (AID 1259374);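 further: 0% = vehicle wells with protein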
Conditions: AlphaScreen MITF homodimerization, bead proximity signal; at 2.6 µM; active compounds read high

Microphthalmia-associated transcription factor (Homo sapiens), sequence (O75030 whole entry, looked up): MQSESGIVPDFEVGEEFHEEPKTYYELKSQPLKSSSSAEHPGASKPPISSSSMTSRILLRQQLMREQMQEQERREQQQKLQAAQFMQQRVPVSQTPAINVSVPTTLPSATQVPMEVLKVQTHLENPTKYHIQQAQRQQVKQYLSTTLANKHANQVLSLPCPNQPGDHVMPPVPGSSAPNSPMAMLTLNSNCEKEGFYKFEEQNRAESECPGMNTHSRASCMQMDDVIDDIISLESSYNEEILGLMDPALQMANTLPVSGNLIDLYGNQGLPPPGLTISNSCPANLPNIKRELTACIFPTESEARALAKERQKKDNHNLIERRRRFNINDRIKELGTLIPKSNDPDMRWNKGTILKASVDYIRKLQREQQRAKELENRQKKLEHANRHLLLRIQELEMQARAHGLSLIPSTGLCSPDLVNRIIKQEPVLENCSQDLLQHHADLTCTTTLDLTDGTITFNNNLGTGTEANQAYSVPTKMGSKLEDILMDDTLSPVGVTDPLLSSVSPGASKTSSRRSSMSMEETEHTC

Compound | inhibition
CC1CCC2C(=O)N(C(CC(=O)O)c3ccco3)C(=O)C2C1 (stereo not given) | 32.9% (inactive)
Nc1nc(NCCO)cc(Nc2ccc(C(F)(F)F)cc2)n1 | -1.49% (inactive)
Cc1cc(C(F)(F)F)nn1CC(=O)Nc1ccc(I)c(Cl)c1 | 6.94% (inactive)
COc1cc(CN(CCN(C)C)Cc2ccccc2)cc(OC)c1 | 70% (active)
Cc1cc(NC(=O)c2ccco2)ncc1NC(=O)c1cnccn1 | 6.96% (inactive)
O=C(c1cnn2c(C(F)(F)F)cc(-c3ccco3)nc12)N1CCN(C(c2ccccc2)c2ccccc2)CC1 | -6.87% (inactive)
NS(=O)(=O)c1cccc(NC(=O)COc2ncnc3sc(-c4ccccc4)cc23)c1 | 51.8% (active)
CCN1CCN(CC(=O)c2cc(OC)c(OC)c(OC)c2)CC1 | 6.5% (inactive)
Clc1cccc(CN2CCN(C3CCN(Cc4ccccc4)CC3)CC2)c1 | 23.2% (inactive)
Cc1nnc(SCC(=O)Nc2ccc(Cc3ccc(NC(=O)CSc4nnc(C)s4)c(C(=O)O)c3)cc2C(=O)O)s1 | 10.6% (inactive)
O=C(Nc1ccc(Cl)c(Cl)c1)C1C2C=CC3(O2)C1C(=O)N(Cc1cccs1)C3C(=O)NC1CCCCC1 (stereo not given) | 6.14% (inactive)
CCS(=O)(=O)N1CCC(N2CC(C)CC(C)C2)CC1 (stereo not given) | 31.2% (inactive)
Cc1ccc(Cl)c(OCCCCN2CCNCC2)c1 | 41.9% (inactive)
COc1cccc(CN2CCC(C(=O)NCCc3ccccc3)CC2)c1 | 54.9% (active)
COc1cc(Nc2nc(Nc3cc(OC)c(OC)c(OC)c3)c3[nH]cnc3n2)cc(OC)c1OC | -7.41% (inactive)
c1cncc(CCNc2ccc3ncc(-c4cc5ccccc5o4)n3n2)c1 | 54.6% (active)
CC1CN(C(=O)COc2ccc(C(C)C)cc2Br)CC(C)O1 (stereo not given) | -0.26% (inactive)
Cc1cc(N2CCCC2)nc(Nc2ccc(NC(=O)c3c(F)cccc3Cl)cc2)n1 | 8.34% (inactive)
Fc1cccc(CN2CCN(C3CCC(c4ccccc4)CC3)CC2)c1 (stereo not given) | 54.9% (active)
O=C(Cc1cccs1)N/N=C\C=C\c1ccco1 | 64.5% (active)
C=CCc1ccc(OCCN2CC(C)OC(C)C2)c(OC)c1 (stereo not given) | 34.3% (inactive)
COc1ccccc1N=Cc1cccc(O)c1O | -5.98% (inactive)
CN1CCN(CC(O)COc2ccc3ccccc3c2)CC1 (stereo not given) | 18.6% (inactive)
COc1ccc(NC(=O)CN2CCN(S(=O)(=O)c3cc(Cl)ccc3OC)CC2)c(OC)c1 | 6.53% (inactive)

Compound | inhibition
CSc1ccc(CN2CCN(C(=O)c3cccc(F)c3)CC2)cc1 | 34.1% (inactive)
CN1CCC(N2CCN(c3ccccc3Cl)CC2)CC1 | 55.2% (active)
CC(C)Oc1ccccc1/C=C(\C#N)C(=O)Nc1ccccc1 | -0.06% (inactive)
CCCCN(CC)C(=O)c1c[nH]c2ccc(S(=O)(=O)N(C)c3ccc(CC)cc3)cc2c1=O | 1.47% (inactive)
O=C(CC(Nc1ccc2ccccc2c1)c1cccnc1)c1ccccc1 (stereo not given) | 1.3% (inactive)
COc1ccc(-c2cnnc(NCc3ccc(Cl)cc3)n2)cc1 | -5.57% (inactive)
CN(C)/N=C/C=C1\CCC/C(=C\c2ccc([N+](=O)[O-])cc2)C1=O | -2.41% (inactive)
CCC1CCc2c(sc3nc(SCC(=O)Nc4ccc(Br)cc4)n(-c4ccccc4)c(=O)c23)C1 (stereo not given) | 10.8% (inactive)
COc1cc(CNCc2ccc3c(c2)OCO3)c([N+](=O)[O-])cc1OC | 6.83% (inactive)
COc1ccc(CNCc2cccc(F)c2)c(OC)c1 | 17.1% (inactive)
COc1ccc2nc(N3CCN(CCNC(=O)c4ccco4)CC3)sc2c1 | -9.88% (inactive)
CCCCC(C(=O)O)N1C(=O)/C(=C2/C(=O)N(C(C)=O)c3ccccc32)SC1=S (stereo not given) | 6.57% (inactive)
O=C(COc1ccc2c3c(c(=O)oc2c1)CCC3)Nc1cccc2ncccc12 | 2.18% (inactive)
O=C(NCC1CCCO1)C1CCC(Cn2c(SCc3ccc([N+](=O)[O-])cc3)nc3ccccc3c2=O)CC1 (stereo not given) | 1.86% (inactive)
CCN(CC)c1ccc(C2C3=C(CC(C)(C)CC3=O)Nc3ccccc3N2C(=O)Cc2ccccc2)cc1 (stereo not given) | 2.82% (inactive)
O=C(COc1ccc(Cl)cc1Cl)Nc1ccc(Br)cn1 | 9.36% (inactive)
O=C(O)CCCCC1SCC2NC(=O)NC21O (stereo not given) | 115% (active)
COc1ccccc1N1C(=O)NC(=O)/C(=C/c2cc(OC)c(O)c([N+](=O)[O-])c2)C1=O | -6.01% (inactive)
COc1cccc(NC(=O)C2CCN(S(=O)(=O)c3ccc4c(c3)oc(=O)n4C)CC2)c1 | -1.03% (inactive)
COc1ccc(C(=O)N2CCN(Cc3cccc(OC)c3OC)CC2)cc1OC | 44.2% (inactive)
CN1C(=O)c2ccc(NC(=O)c3c(F)cccc3F)cc2C1=O | 4.14% (inactive)
CCc1ccc(NS(=O)(=O)c2ccc3c(c2)CCN3C(=O)C2CC2)cc1 | 2.16% (inactive)
O=C(O)C1C2C=CC(O2)C1C(=O)Nc1nccs1 (stereo not given) | 81.7% (active)
Cn1c(CC(=O)NNC(=O)CNC(=O)c2ccc(Br)cc2)nc2ccccc21 | 8.22% (inactive)

Compound | inhibition
O=C1C2C3CC(C(Br)C3Br)C2C(=O)N1C1CCCCC1 (stereo not given) | -2.53% (inactive)
Cn1c(C(=O)O)c(CC(=O)NCc2ccc(F)cc2)c2ccccc21 | 63.1% (active)
COc1cccc(CNCc2ccc(Br)cc2)c1OC | 12.2% (inactive)
COc1cc(CN2CCN(Cc3ccc(OC)c(OC)c3)CC2)cc(OC)c1 | 71.4% (active)
CC(=O)N1CCN(CC(=O)Nc2ccc(C)c(F)c2)CC1 | 52.6% (active)
O=C(COc1ccc(Cl)cc1)N/N=C/c1ccc([N+](=O)[O-])c(O)c1 | -8.51% (inactive)
COc1cccc(C2Nc3ccc(C(=O)O)cc3C3C=CCC32)c1OC (stereo not given) | 13.7% (inactive)
COc1cc(Br)c(/C=C2/NC(=O)N(c3cccc(Cl)c3)C2=O)cc1OC | -4.06% (inactive)
COc1cccc(OC)c1C(=O)N1CCN(Cc2ccccc2F)CC1 | 55.7% (active)
CC(C)(C)NC(=O)N1CCN(c2cc(N3CCCC3)ncn2)CC1 | 5.52% (inactive)
CC1=C(C#N)C(=O)NC(=O)/C1=C\c1ccc(-c2ccc(Cl)c(C(=O)O)c2)o1 | 77.7% (active)
COc1cc(C2N=C(c3ccccc3)C(C)(C)N2O)ccc1O (stereo not given) | 2.87% (inactive)
COC(=O)c1c(OCCCN(C)C)cc(=O)n2c1CCN(C(=O)c1ccc(F)cc1)CC2 | -2.23% (inactive)
CC1(C)CC(=O)C2=C(C1)Nc1ccccc1N(C(=O)Cc1ccccc1)C2c1ccc(-c2ccc([N+](=O)[O-])cc2)o1 (stereo not given) | 65.2% (active)
CS(=O)(=O)N1CCC(c2nc3c(nnn3Cc3cccc(Cl)c3)c(=O)[nH]2)CC1 | 9.95% (inactive)
C/C(=N\Nc1ccc(Cl)nn1)c1ccccc1O | 61.1% (active)
CN(CC(=O)Nc1ccccc1F)CC(=O)Nc1ccccc1Br | -2.33% (inactive)
O=S(=O)(NC1CCCC1)c1ccc(-c2ccc(S(=O)(=O)NC3CCCC3)cc2)cc1 | -2.79% (inactive)
Clc1ccc(CN2CCOCC2)c(Cl)c1 | 43.8% (inactive)
Cc1c(Cl)cccc1NC(=S)NCC(c1cccnc1)N1CCOCC1 (stereo not given) | 7.47% (inactive)
O=C(C1CCN(Cc2nc3ccccc3[nH]2)CC1)N1CCN(c2ccc(Cl)nn2)CC1 | -4.97% (inactive)
O=C1N[C@H](CO)C(=O)N2CCN(Cc3cccc(F)c3)C[C@H]12 | 10.2% (inactive)
CCCCOc1ccc(OC(=O)c2ccc(-c3ccc(CC)cn3)cc2)cc1 | -0.56% (inactive)
O=C(c1cccs1)N1CCC(N2CCN(Cc3ccccc3)CC2)CC1 | 76.7% (active)

Compound | inhibition
NC(=O)CCn1cc(/C=C2\Cc3ccccc3C2=O)c2ccccc21 | -5.7% (inactive)
O=C(Nc1nccs1)C(c1ccccc1)c1ccccc1 | -0.78% (inactive)
Cc1cnc(C)c(-c2ccc3c(c2)CC(CNC(=O)/C=C/c2cccc(F)c2F)O3)n1 (stereo not given) | 10.3% (inactive)
N#C/C(=C\c1ccc(-c2ccc(F)cc2)o1)C(=O)O | 9.25% (inactive)
CCCC(C(=O)O)N1C(=O)/C(=C/C=C/c2ccco2)SC1=S (stereo not given) | 63.6% (active)
CC(=O)NS(=O)(=O)c1ccc(-c2ccc(C=C(C#N)C#N)o2)cc1 | 64.8% (active)
CCCCNC(=O)/C(=C/c1ccco1)NC(=O)c1ccccc1 | 5.66% (inactive)
c1ccc(-c2ccccc2OCCCCNCCN2CCOCC2)cc1 | 11.5% (inactive)
Cc1ccc(/C=C(\C#N)C(N)=O)c(C)c1 | 6.24% (inactive)
O=S(=O)(c1ccc(F)cc1)N1CCN(CCCc2ccccc2)CC1 | 43.8% (inactive)
COc1ccc(OCCOCCOc2ccc([N+](=O)[O-])cc2Cl)cc1 | 3.66% (inactive)
O=C(NN1CCOCC1)c1cccc(F)c1 | 0.76% (inactive)
Cc1ccc(NC(=O)c2ccc(NC(N)=O)cc2)cc1 | -11% (inactive)
CCOC(=O)c1sc(=S)n(-c2cccc(C(F)(F)F)c2)c1N | -1.48% (inactive)
O=C(O)CN1C(=O)/C(=C/c2cccc([N+](=O)[O-])c2)SC1=S | 4.75% (inactive)
COc1ccc(Cn2c(CCC(=O)Nc3cccc(SC)c3)nc3cccnc32)cc1 | -3.6% (inactive)
CC(=O)c1cccc(-c2ncc(C)c(N)n2)c1 | 0.72% (inactive)
O=C1CCCN1CCn1cnc2c(Nc3ccc(N4CCOCC4)cc3)nc(NCc3ccc4c(c3)OCO4)nc21 | 15.2% (inactive)
O=C1NC2(CCCCC2)N(C(=O)c2ccc(Cl)cc2)C2=C1CCCC2 | 9.62% (inactive)
Cc1cc(C(C)(C)C)ccc1OCCN1CCNCC1 | 52.3% (active)
O=C(Nc1nc2ccccc2s1)C(Cc1ccccc1)N1C(=O)c2ccccc2C1=O (stereo not given) | -3.65% (inactive)
O=C(NC1CC1)C1CCC(=O)N1Cc1ccccc1Cl (stereo not given) | -6.74% (inactive)
C/C(=N\NC(=O)CCCc1cc2ccccc2[nH]1)c1ccncc1 | 12.8% (inactive)
